KB-V1 MDR tox – qHTS assay for MDR1-selective chemotherapeutics: Primary screen using the drug-selected MDR subline cells KB-V1; 400,000 tested, 3.4% active; Potency, µM (top dose mostly 46.1 µM), usual class: cytotoxic; KB-V1 MDR cells viability, CellTiter-Glo, 72 h; AID 1347076, 2019; further: nearly all actives have a fitted effect of over 60% in size
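Compound-treated KB-V1 multidrug-resistant cells, 72 h, 37 degrees C; viability by CellTiter-Glo. Fitted qHTS curves give the values.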
HT1080 IDH1KD tx – qHTS for induction of synthetic lethality in tumor cells producing 2HG: qHTS for the HT-1080-IDH1KD cell line; Potency, µM (highest dose often 46.1 µM), without a hit: at the highest dose activity, negative = toxicity, hits mostly cytotoxic; 360,000 tested, 2% active; HT-1080 IDH1 knockdown viability, ATP luminescence, 48 h; AID 686971, 2013;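 further: 0% = DMSO wells and -100% = cell-free medium wells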
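Using the IDH1-knockdown HT-1080 line run in the same batch and compound series as the NT line, viability after 48 h at 37 °C was determined by CellTiter-Glo luminescence and expressed as % activity.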
DT40 TDP1 no CPT – qHTS for Inhibitors of human tyrosyl-DNA phosphodiesterase 1 (TDP1): qHTS in cells in absence of CPT | DT40 Tdp1-/- hTDP1 cells, no CPT, ATP luminescence, 48 h | Potency, µM (doses to about 46.2 µM), inactives show at the highest dose activity change, negative = growth inhibition, hits mostly inhibitors | 420,000 tested, 15% active; further: nearly all actives have a fitted effect of over 55% in size
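Seeded 400 DT40-hTDP1 cells/well (vehicle DMSO, no 20 nM CPT); pinned compounds; ≥48 hr at 37 °C; CellTiter-Glo luminescence as viability measure.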
KB-3-1 tox – qHTS assay for MDR1-selective chemotherapeutics: Primary screen using the parental adenocarcinoma cell KB-3-1 | KB-3-1 viability, CellTiter-Glo ATP luminescence, 72 h | Potency, µM (highest dose often 46.1 µM), hits mostly cytotoxic | 400,000 tested, 1.4% active | AID 1347075, 2019; further: nearly all actives have a fitted effect of over 60% in size
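Viability of parental KB-3-1 cells, measured by CellTiter-Glo luminescence, followed a 72 h incubation at 37 °C with pinned compounds in phenol-red-free DMEM containing 10% FBS.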
HT1080-NT tox – qHTS for induction of synthetic lethality in tumor cells producing 2HG: qHTS for the HT-1080-NT fibrosarcoma cell line; HT-1080-NT fibrosarcoma viability, CellTiter-Glo ATP luminescence, 48 h; Potency, µM (titrated, usually from 46.1 µM), for inactives: top-dose activity, negative = less viability, most hits filed as cytotoxic; 360,000 tested, 1.6% active; AID 686970, 2013;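 further: NT is the 2HG producing partner of a matched IDH1 knockdown line; 0% = DMSO-treated cells and -100% = media-only wells without cells; nearly all actives have a fitted effect of over 55% in size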
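HT-1080-NT; 750 cells/well; 5% FBS RPMI; 48 h compound, 37 degrees C; CellTiter-Glo luminescence; curve fitting and curve-class assignment.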
TDP1 cell CPT – qHTS for Inhibitors of human tyrosyl-DNA phosphodiesterase 1 (TDP1): qHTS in cells in presence of CPT. chicken DT40 Tdp1-/-;hTDP1 cells + 20 nM CPT, ATP luminescence, 48 h. Potency, µM (series often up to 46.2 µM), inactives show at the top dose activity change, negative = growth inhibition, usual class: inhibitors. 420,000 tested, 12% active. AID 686979, 2013; further: nearly all actives have a fitted effect of over 55% in size
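Chicken DT40 Tdp1-/- cells stably complemented with human TDP1 were seeded at 400 cells/well in medium containing 20 nM camptothecin, exposed to pin-transferred compounds, and grown at 37 °C for at least 48 hr. Viability was read as ATP luminescence.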
Active calls of the source: *; i = inactive; ? = inconclusive; nt = no result given; ! = not active in a repeat; [ ] = another dose, or the depositor's remark. Sampled rows, rich in hits. Any-hit rate of the full collection: about 19%. The call rests on the fitted dose curve; in most records, active means well fitted curve in the direction sought with a large enough effect; inconclusive means small, poorly fitted or top-dose-only effect, or another doubt; inactive means no such curve, though single readings can be large; an effect the other way counts as inactive or inconclusive. Unless noted, on the % scale 0 is the no-effect control and ±100 the full control effect; potency means the concentration at half of the fitted maximal effect.

SMILES | KB-V1 MDR tox | HT1080 IDH1KD tx | DT40 TDP1 no CPT | KB-3-1 tox | HT1080-NT tox | TDP1 cell CPT
CC(=O)c1c(C)[nH]c(C(=O)CSc2nnc(-c3cccs3)n2Cc2ccccc2)c1C | 5.8µM* | -28% | ? | i | 1% | ?
O=C1c2cccc3cccc(c23)C(=O)N1CCN1CCN(CC(O)COc2ccccc2)CC1 (stereo unspecified) | i | 3% | -29% | i | 1% | -14%
CN1CCCC1CCNS(=O)(=O)c1ccc(Br)cc1 (stereo unspecified) | i | ? | 9.2µM* | i | ? | ?
Cc1nc2ccccn2c1-c1csc(Nc2cccc(O)c2)n1 | 10µM* | 1.5µM* | 1.6µM* | ? | 1.6µM* | 0.73µM*
S=C(NCc1ccco1)NCc1ccco1 | i | 13% | 26µM* | i | 16% | ?
CCOC(=O)c1c(NC(=O)CSc2nnc(-c3ccco3)o2)sc(C(C)=O)c1C | i | -2% | 13µM* | i | -7% | ?
C=C(C)COc1ccc2c(C)c(CCC(=O)N3C[C@H]4C[C@@H](C3)c3cccc(=O)n3C4)c(=O)oc2c1 | i | -11% | ? | i | 1% | -16%
COc1ccc(-c2oc3cccnc3c2C#CCO)cc1 | i | 10% | ? | i | 10% | ?
Cc1occc1-c1nnc(SCC(=O)Nc2ccccc2)n1C | i | 29% | -1% | i | 22% | -11%
NC(=O)C1CCN(C2=C(NS(=O)(=O)c3ccc(Cl)cc3)C(=O)c3ccccc3C2=O)CC1 | i | -10% | ? | i | -12% | 16µM*
COc1cccc(Nc2nc3ccc(C(=O)c4ccccc4)cc3n3c(C)nnc23)c1 | i | nt | ? | i | nt | 12µM*
COc1cccc(NC(=O)CCC2CCN(C(=O)c3cccc(NC(C)=O)c3)CC2)c1 | nt | 0% | 2% | nt | -1% | 0%
CC(C)(C)n1nnnc1C(c1cc2cc3c(cc2[nH]c1=O)OCO3)N1CCN(c2ccccc2)CC1 (stereo unspecified) | ? | -5% | -18% | i | 5% | -12%
CC1CCC(NC(=O)C2CC(=O)N(c3ccc(Cl)cc3)C2)CC1 (stereo unspecified) | i | -2% | 12% | i | 1% | -12%
Cc1cc(Br)ccc1OCCCCN1CCCCC1 | ? | ? | ? | i | 21µM* | ?
CCC(C)C(NC(=O)C1CCC(C)CC1)C(=O)Nc1ccc(OC)cc1 (stereo unspecified) | ? | 18% | -21% | ? | 18% | ?
Cc1ccc(-n2c(Cc3ccccc3)nnc2SCC(=O)NNC(=O)Cc2ccccc2)cc1 | i | 10% | -13% | i | -2% | -2%
CCOC(=O)C[C@@H]1OC[C@H](C)N1S(=O)(=O)c1ccc(C)cc1 | ? | 10% | ? | i | 11% | -31%
CN(C)c1ccc(C=Cc2ccnc3ccccc23)cc1N | i | ? | 10µM* | ? | 23µM* | 10µM*
Cc1ccccc1-c1noc(-c2cccnc2N(C)Cc2ccc(Cl)cc2)n1 | ? | nt | ? | i | nt | ?
CCc1ccc(N2CN(CCc3ccccc3)CNC2=S)cc1 | i | 0% | 29µM* | i | -2% | ?
Nc1c(N(Cc2ccco2)C(=O)COc2ccc(Cl)cc2)c(=O)[nH]c(=O)n1Cc1ccccc1 | i | -1% | -3% | i | 4% | 1%
CN(CC(=O)NCc1cccs1)S(=O)(=O)c1cccc2nsnc12 | 21µM* | 0% | -18% | i | -1% | 17%
Cc1ccc(-n2c(=O)c3ccc(C(=O)NCc4ccco4)cc3n(Cc3ccc(Cl)cc3)c2=O)cc1 | nt | nt | 6.5µM* | nt | nt | 18µM*
COc1ccc(/C(C)=N\Nc2nc(-c3ccccc3)cc(=O)[nH]2)cc1 | ? | 4% | -15% | i | -1% | -18%
SMILES | KB-V1 MDR tox | HT1080 IDH1KD tx | DT40 TDP1 no CPT | KB-3-1 tox | HT1080-NT tox | TDP1 cell CPT
COc1ccc(OC)c(NC(=O)c2cc(S(=O)(=O)N(C)C)ccc2N2CCCC2)c1 | ? | 2% | -28% | i | -6% | -29%
Cc1c(C(=S)Nc2ccccc2)cnn1-c1ccccc1 | 21µM* | -9% | -23% | i | -2% | 21µM*
COc1ccc(CNCCCSc2nnnn2C)c(OC)c1 | i | nt | -23% | i | nt | -4%
CC(C)c1nnc(NC(=O)CCC(=O)NC2CCCCC2)s1 | i | 1% | -11% | i | -4% | 2%
CCC(=O)c1cc2c(C)cc(=O)oc2c(C)c1OC | ? | 1% | -8% | i | 4% | 8%
CC(C)Sc1cc(N2CCCC2)nc(-c2ccc(F)cc2)n1 | i | -8% | ? | i | -2% | 6%
Cc1ccc(N2C(=O)c3ccccc3C2Nc2cccnc2)nc1 (stereo unspecified) | i | 7% | 26µM* | i | -9% | 15µM*
C/C(=N/NC(=O)c1ccncc1)c1ccc(NC(=O)c2ccc(Cl)cc2Cl)cc1 | ? | 7% | -4% | ? | 1% | -10%
O=C(NCc1ccccc1)C(c1ccc(C(F)(F)F)cc1)n1c(=O)c(-c2ccccc2)nc2ccccc21 (stereo unspecified) | ? | -15% | -80% | i | -18% | -71%
Cc1ccccc1Cn1nc(C)c(NC(=O)c2noc3c2CCc2ccccc2-3)c1C | ? | -5% | 13µM* | i | 13% | 21µM*
Oc1ccc2ccccc2c1N=Nc1ccccc1F | i | 5% | ? | i | 9% | 3%
COc1ccc(N(C(=O)Cn2nnc3ccccc32)C(C(=O)NCc2ccco2)c2ccc(C)o2)cc1 (stereo unspecified) | i | 5% | -30% | i | 13% | -24%
CCOC(=O)C1=C(C)C(c2ccc(OC)cc2)NC(=S)N1 (stereo unspecified) | i | 8% | 29µM* | i | 3% | 21µM*
CC(C)Nc1nnc(SCC(=O)Nc2ccc3c(c2)C(=O)c2ccccc2C3=O)s1 | 10µM* | ? | 18µM* | ? | -11% | ?

Screening results: PubChem BioAssay, National Center for Advancing Translational Sciences (NCATS)
